3 molecules from PubChem BioAssay (NCATS) can be followed below.

Assay [1] has as its target Lysosomal acid glucosylceramidase (Homo sapiens) (UniProt P04062). The experiment in a line: Glucocerebrosidase-p2 (AID 348; in the data active = potency below about 10 µM; also: potency is read from the fitted curve at half-maximal effect). As to conditions: purified GBA, blue fluorogenic substrate, 40 min. The essentials:
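Compounds titrated from 0.6 nM upwards against 0.2 nM enzyme in pH 5.9 citric acid/KH2PO4, taurocholate, tween-20; blue fluorogenic substrate 80 uM, 40 min room temperature, stopped and read Ex 365/Em 440 for AC50.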

Assay [2] is described as follows: AP1 Signaling Pathway (AID 357; active = well fitted curve in either direction with a large enough effect, not every such curve was filed as active;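 also: ME-180 reporter cells stimulated with EGF at its EC50 level; % is scaled to controls: 0 for no effect and ±100 for the full control effect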). The conditions noted are these: ME-180 AP-1-bla reporter, EGF-induced, beta-lactamase ratio, 5 h; at 7.69 µM (top of the series) unless noted. In a few lines:
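Titration-series screen for positive or negative modulators of EC50 EGF-induced signaling in ME-180 cells carrying an AP-1-driven beta-lactamase reporter. After 5 hours at 37 degrees Celsius, CCF4 460nm/530nm emission ratio gave %Activity; AC50 values derived.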

Assay [3] addresses Cytochrome P450 1A2 (Homo sapiens) (UniProt P05177). The experiment in a line: p450-cyp1a2 (AID 410; calls by dose curve; also: potency is read from the fitted curve at half-maximal effect). As to conditions: recombinant CYP1A2, luciferin-ME demethylation, luminescence; series mostly up to 57 µM. The essentials: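 Inhibition was calculated relative to 57 uM furafylline (full inhibition). The reaction used human CYP1A2 at 20nM with Luciferin-ME at its Km, 100uM, driven by an NADPH-regenerating system for 60 min at room temperature.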

Assay [4] is described as follows: NFAT Signaling Pathway (AID 444; active = well fitted curve in either direction with a large enough effect, not every such curve was filed as active;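 also: carbachol stimulus at about its EC50 of 1 µM final; % is scaled to controls: 0 for no effect and ±100 for the full control effect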). The conditions noted are these: Jurkat NFAT-bla M1, carbachol, beta-lactamase ratio, 5 h; at 7.69 µM (top of the series) unless noted. The essentials: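 Read-out: CCF4 FRET ratio (460 nm/530 nm) after 1 h RT dye loading, used for %activity and AC50 from titration series. Cells: Jurkat NFAT-β-lactamase/M1 line, treated with compound plus 1 uM carbachol for 5 h, 37 °C.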

The nature of assay [5]: Stat Signaling Pathway (AID 446; active = well fitted curve in either direction with a large enough effect, not every such curve was filed as active;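 also: ME-180 cervical cancer cells given 40 pM IL-6 alongside compound; SIE-controlled beta-lactamase reporter measured as 460/530 nm FRET emission ratio; % is scaled to controls: 0 for no effect and ±100 for the full control effect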). As to conditions: ME-180 (cervical carcinoma) SIE beta-lactamase reporter, IL-6 stimulated, 5 h; at 7.69 µM (top of the series) unless noted. In a few lines:
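ME-180 SIE-bla cells; overnight plating; cpd + IL-6 40 pM, 5 h, 37 C; LiveBLAzer 2.5 h RT; 460/530 nm emission ratio. Normalized to 300 pM IL-6 and 125 nM JAK inhibitor controls.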

Assay [6] concerns the target Glucocorticoid receptor (Homo sapiens) (UniProt P04150). The experiment in a line: GR-GFP Redistribution (AID 450;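 active = compounds whose dose series gives a full or clear partial fitted curve of increased nuclear translocation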; also: potency is read from the fitted curve at half-maximal effect). As to conditions: U2OS GR-GFP nuclear translocation, laser cytometry, 2 h.
Assay [7] shares this target. In words: GR-EFC Redistribution (AID 451; calls by dose curve; also: potency is read from the fitted curve at half-maximal effect). The conditions noted are these: CHO-K1 GR-EFC translocation, beta-gal luminescence, 2 h. The essentials:
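Translocation of GR-ED fusion to nuclear EA restores b-gal, read by luminescence after 1 h room-temperature detection. Engineered CHO-K1 biosensor cells, 1,000/well, exposed 2 h at 37 C to titrations up to 46 uM final.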

The target of assay [8] is Mitogen-activated protein kinase 10 (Mus musculus) (UniProt Q61831). The experiment in a line: JNK3 AlphaScreen Assay (AID 530; active = well fitted curve in either direction with a large enough effect, not every such curve was filed as active;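 also: kinase came from lysate of stimulated human HepG2 cells; signal reports phosphorylation of biotinylated GST-cJun 1-79 at Ser73 with 10 µM ATP; % is scaled to controls: 0 for no effect and ±100 for the full control effect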). As to conditions: JNK3 lysate, c-Jun phosphorylation; series mostly up to 57.1 µM. In a few lines: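 Room-temperature AlphaScreen kinase assay; pre-activated HepG2 lysate as JNK3 source, biotin-GST-cJun(1-79) substrate, 10 uM ATP, compound 15 min preincubation.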
In general terms: Alpha assays give light when donor and acceptor beads are brought close together.

The target of assay [9] is 3',5'-cyclic-AMP phosphodiesterase 4B (Homo sapiens) (UniProt Q07343). The experiment in a line: qHTS Assay for Inhibitors of PDE-IV (AID 607; active = well fitted activation curve with a large enough effect in the main read-out, with a control signal flat, not every such curve was filed as active; also: % of control where 0% means no effect). As to conditions: HEK293 ACTOne CNG channel cells, membrane potential fluorescence; series mostly up to 22.9 µM. In a few lines:
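ACTOne HEK293 cells carry a modified cAMP-gated CNG channel and express endogenous PDE4; plated 1000 cells/well, compounds up to 22.9 uM final. Membrane-potential dye fluorescence (ex 535/em 590) was read; parental cells received 10 uM forskolin + 100 uM RO 20-1724.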
Background: In qHTS, concentration-response curves come from the screen itself.

A short description of assay [10]: qHTS Assay for Lipid Storage Modulators (AID 1519; calls by dose curve). The conditions noted are these: Drosophila S3 cells, BODIPY lipid droplet/cell ratio, laser cytometry, cells loaded with oleic acid; for activity change, negative = inhibition: at 57.5 µM (top of the series). In a few lines:
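Cells seeded at 5,000 per well were treated with compounds over a concentration series and loaded with oleic acid (400 uM, as added). Lipid droplet fluorescence (488 nm excitation, 500-530 nm channel) was read by laser-scanning cytometry and normalized to 20 uM Triacsin C.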

Assay [11] deals with Dual specificity protein kinase CLK4 (Homo sapiens) (UniProt Q9HAZ1). In words: qHTS Assay for Inhibitors of CDC-like Kinase 4 (Kinase-Glo Assay) (AID 1770). Also: % is scaled to controls: 0 for no effect and ±100 for the full control effect; nearly all actives have a fitted effect of over 65% in size. As to conditions: recombinant Clk4, Kinase-Glo ATP depletion luminescence; series mostly up to 66.7 µM. In a few lines: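 25 nM Clk4 with 100 uM RS repeat peptide and 1 uM ATP (final) in Tris pH7.5, 10 mM MgCl2, 4.5 h at room temperature. Remaining ATP measured by Kinase-Glo luciferase luminescence.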
Dual specificity protein kinase CLK4 (Homo sapiens), sequence (Q9HAZ1 whole entry, looked up): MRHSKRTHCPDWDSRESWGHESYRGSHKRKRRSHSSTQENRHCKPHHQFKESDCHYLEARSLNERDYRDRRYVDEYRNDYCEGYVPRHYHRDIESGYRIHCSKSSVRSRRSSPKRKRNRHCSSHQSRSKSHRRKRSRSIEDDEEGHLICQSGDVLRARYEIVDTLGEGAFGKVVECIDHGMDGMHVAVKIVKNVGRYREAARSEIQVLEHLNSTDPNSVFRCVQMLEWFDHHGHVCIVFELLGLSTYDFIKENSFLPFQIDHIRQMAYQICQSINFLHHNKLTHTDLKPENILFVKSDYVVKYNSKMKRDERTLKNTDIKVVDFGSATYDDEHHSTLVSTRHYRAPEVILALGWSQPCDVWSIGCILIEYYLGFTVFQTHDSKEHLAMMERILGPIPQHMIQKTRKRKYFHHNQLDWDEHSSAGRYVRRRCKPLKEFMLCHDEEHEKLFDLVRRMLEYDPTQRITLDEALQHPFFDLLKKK

Assay [12] shares this target. The experiment in a line: qHTS Assay for Inhibitors of CDC-like Kinase 4 (ADP-Glo Assay) (AID 1771). Also: % is scaled to controls: 0 for no effect and ±100 for the full control effect; nearly all actives have a fitted effect of over 70% in size. The conditions noted are these: recombinant CLK4, ADP-Glo luminescence; series mostly up to 80 µM. In a few lines:
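Kinase reaction: Clk4 at 25 nM, RS repeat peptide substrate at 100 uM, ATP at 1 uM, 1 hr, room temperature. Product ADP detected as luciferase signal via ADP-Glo.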

For assay [13] the target is unchanged. The experiment in a line: qHTS Assay for Inhibitors of CDC-like Kinase 4 (ADP-FP Assay) (AID 1795). Also: % is scaled to controls: 0 for no effect and ±100 for the full control effect; nearly all actives have a fitted effect of over 60% in size. As to conditions: Transcreener ADP fluorescence polarization; series mostly up to 50 µM. The essentials: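 Recombinant Clk4 (6.25 nM) phosphorylated 100 uM RS repeat peptide with 1 uM ATP in 25 mM Tris pH 7.5, 10 mM MgCl2, 0.5 mM EGTA, 2.5 mM DTT, 0.01% Triton X-100 for 1 h. ADP was detected by Transcreener ADP2 competitive fluorescence polarization after 30 min at room temperature.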

The target of assay [14] is Ubiquitin carboxyl-terminal hydrolase 1 (Homo sapiens) (UniProt O94782). The experiment in a line: Inhibitors of USP1/UAF1: Pilot qHTS (AID 504865).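 Also: rhodamine fluorescence freed from ubiquitin-rhodamine substrate followed over time; top concentration of the series differs between compounds; % is scaled to controls: 0 for no effect and ±100 for the full control effect; nearly all actives have a fitted effect of over 35% in size.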 The conditions noted are these: purified USP1/UAF1, Ub-rhodamine cleavage fluorescence; series mostly up to 54.9 µM. The essentials: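 USP1/UAF1 complex at 1 nM preincubated 15 min at room temperature with compound, then Ub-Rho substrate added at 150 nM final. Fluorescence (480/540 nm) read kinetically in 50 mM HEPES pH 7.8, 0.5 mM EDTA, 1 mM TCEP, 0.1 mg/ml BSA, 0.01% Tween-20.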
Ubiquitin carboxyl-terminal hydrolase 1 (Homo sapiens), sequence (O94782 whole entry, looked up): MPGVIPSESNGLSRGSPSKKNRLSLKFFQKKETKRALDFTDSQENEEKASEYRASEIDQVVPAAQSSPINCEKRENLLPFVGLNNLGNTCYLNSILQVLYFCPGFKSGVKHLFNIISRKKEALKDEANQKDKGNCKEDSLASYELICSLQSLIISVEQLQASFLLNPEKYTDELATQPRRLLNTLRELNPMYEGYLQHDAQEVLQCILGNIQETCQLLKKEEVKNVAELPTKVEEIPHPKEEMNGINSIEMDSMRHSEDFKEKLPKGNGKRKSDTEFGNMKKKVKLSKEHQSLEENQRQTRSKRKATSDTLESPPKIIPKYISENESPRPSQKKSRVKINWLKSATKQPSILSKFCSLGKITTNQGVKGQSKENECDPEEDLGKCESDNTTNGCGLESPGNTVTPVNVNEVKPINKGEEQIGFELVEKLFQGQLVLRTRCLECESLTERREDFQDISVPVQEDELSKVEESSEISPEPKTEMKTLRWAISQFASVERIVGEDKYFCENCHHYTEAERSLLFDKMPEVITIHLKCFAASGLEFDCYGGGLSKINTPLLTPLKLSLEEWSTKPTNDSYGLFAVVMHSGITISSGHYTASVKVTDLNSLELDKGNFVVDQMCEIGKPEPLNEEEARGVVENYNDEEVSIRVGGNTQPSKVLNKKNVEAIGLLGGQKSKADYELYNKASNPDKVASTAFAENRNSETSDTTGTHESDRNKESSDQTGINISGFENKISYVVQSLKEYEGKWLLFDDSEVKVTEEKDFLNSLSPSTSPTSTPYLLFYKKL

Assay [15] in a line: Primary qHTS for small molecule stabilizers of the endoplasmic reticulum resident proteome: Secreted ER Calcium Modulated Protein (SERCaMP) assay (AID 1508630). Also: % is scaled to controls: 0 for no effect and ±100 for the full control effect. As to conditions: SH-SY5Y GLuc-SERCaMP (Gaussia luciferase released on ER calcium loss) secretion, thapsigargin, luminescence; series mostly up to 38.4 µM. In a few lines:
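GLuc-SERCaMP-expressing SH-SY5Y cells, pretreated 16 h with compound, are challenged with thapsigargin to empty ER calcium stores; after 4 h, coelenterazine is added directly to the medium and luminescence is imaged.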

Assay [16] concerns the target Cytochrome P450 3A4 (Homo sapiens) (UniProt P08684). In words: qHTS Assay for Activators of Cytochrome P450 3A4 (AID 885). Also: nearly all actives have a fitted effect of over 65% in size. As to conditions: recombinant CYP3A4, Luciferin-PPXE luminescence, 60 min; series mostly up to 57.1 µM. The essentials:
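20nM CYP3A4 + 25uM Luciferin-PPXE (=KM), 200mM KPO4; cpd 10 min RT; NADPH regen, 60 min RT; stop w/ detection buffer, 20 min; luminescence. Normalized to 57 uM ketoconazole.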

The target is the same in assay [17]. In words: qHTS Assay for Inhibitors and Substrates of Cytochrome P450 3A4 (AID 884). Also: potency is read from the fitted curve at half-maximal effect; nearly all actives have a fitted effect of over 50% in size. The conditions noted are these: recombinant CYP3A4, Luciferin-PPXE luminescence; series mostly up to 57.1 µM. The essentials:
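20 nM human CYP3A4 with 25 uM Luciferin-PPXE (at KM) in 200 mM KPO4, preincubated 10 min with compound; NADPH regeneration started a 60 min RT reaction. Luciferin detected by luminescence, normalized to 57 uM ketoconazole as full inhibition.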

The target of assay [18] is Cytochrome P450 2C19 (Homo sapiens) (UniProt P33261). The experiment in a line: qHTS Assay for Inhibitors and Substrates of Cytochrome P450 2C19 (AID 899). Also: potency is read from the fitted curve at half-maximal effect; nearly all actives have a fitted effect of over 60% in size. As to conditions: recombinant CYP2C19, luciferin-H EGE luminescence; series mostly up to 57.1 µM. In a few lines:
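5nM enzyme + 10uM Luciferin-H EGE (=KM), 50mM KPO4; cpd pin-transferred, 10 min 37C; NADPH regen, 60 min 37C; stopped w/ luciferin detection reagent, 20 min; luminescence. Normalized to 57uM ketoconazole (AC100).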

[19] abbreviates: measured here: cell count channel max response.
The mark [20] stands for this setting: measured here: lipid channel max response.

Inconclusive results are not listed. Active and inactive are the calls of the source. Unless noted, calls follow the shape of the dose curve; as a rule, active = well fitted curve in the direction sought with a large enough effect; inconclusive = small, poorly fitted or top-dose-only effect, or another doubt; inactive = no such curve, though single readings can be large; an effect the other way counts as inactive or inconclusive.

Cytochrome P450 3A4 (Homo sapiens), sequence (P08684 whole entry, looked up): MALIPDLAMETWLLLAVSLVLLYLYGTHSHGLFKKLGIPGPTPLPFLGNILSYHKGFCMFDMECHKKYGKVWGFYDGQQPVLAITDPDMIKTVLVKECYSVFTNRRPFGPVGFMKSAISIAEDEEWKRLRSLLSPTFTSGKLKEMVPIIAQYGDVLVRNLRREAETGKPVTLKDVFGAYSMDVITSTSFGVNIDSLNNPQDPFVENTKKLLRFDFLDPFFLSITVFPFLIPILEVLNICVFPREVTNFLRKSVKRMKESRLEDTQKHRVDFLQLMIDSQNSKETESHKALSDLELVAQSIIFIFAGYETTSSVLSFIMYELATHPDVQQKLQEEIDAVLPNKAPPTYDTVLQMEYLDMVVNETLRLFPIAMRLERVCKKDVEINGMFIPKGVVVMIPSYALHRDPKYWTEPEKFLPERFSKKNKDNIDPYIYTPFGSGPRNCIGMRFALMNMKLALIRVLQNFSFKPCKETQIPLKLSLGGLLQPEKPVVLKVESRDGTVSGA
Cytochrome P450 1A2 (Homo sapiens), sequence (P05177 whole entry, looked up): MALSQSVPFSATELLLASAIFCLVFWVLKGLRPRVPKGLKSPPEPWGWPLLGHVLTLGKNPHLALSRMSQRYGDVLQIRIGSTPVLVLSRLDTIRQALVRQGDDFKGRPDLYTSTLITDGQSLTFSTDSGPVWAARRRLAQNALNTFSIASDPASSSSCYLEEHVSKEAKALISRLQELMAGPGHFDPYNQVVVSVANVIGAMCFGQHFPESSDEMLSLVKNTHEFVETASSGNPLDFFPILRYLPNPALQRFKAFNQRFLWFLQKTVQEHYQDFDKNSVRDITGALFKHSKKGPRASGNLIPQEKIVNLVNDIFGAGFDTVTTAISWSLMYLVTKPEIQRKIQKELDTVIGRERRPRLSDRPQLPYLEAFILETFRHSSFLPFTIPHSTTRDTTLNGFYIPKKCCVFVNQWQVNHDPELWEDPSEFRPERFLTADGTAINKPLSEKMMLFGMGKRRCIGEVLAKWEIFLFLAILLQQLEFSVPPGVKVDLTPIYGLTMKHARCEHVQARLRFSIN
Glucocorticoid receptor (Homo sapiens), sequence (P04150 whole entry, looked up): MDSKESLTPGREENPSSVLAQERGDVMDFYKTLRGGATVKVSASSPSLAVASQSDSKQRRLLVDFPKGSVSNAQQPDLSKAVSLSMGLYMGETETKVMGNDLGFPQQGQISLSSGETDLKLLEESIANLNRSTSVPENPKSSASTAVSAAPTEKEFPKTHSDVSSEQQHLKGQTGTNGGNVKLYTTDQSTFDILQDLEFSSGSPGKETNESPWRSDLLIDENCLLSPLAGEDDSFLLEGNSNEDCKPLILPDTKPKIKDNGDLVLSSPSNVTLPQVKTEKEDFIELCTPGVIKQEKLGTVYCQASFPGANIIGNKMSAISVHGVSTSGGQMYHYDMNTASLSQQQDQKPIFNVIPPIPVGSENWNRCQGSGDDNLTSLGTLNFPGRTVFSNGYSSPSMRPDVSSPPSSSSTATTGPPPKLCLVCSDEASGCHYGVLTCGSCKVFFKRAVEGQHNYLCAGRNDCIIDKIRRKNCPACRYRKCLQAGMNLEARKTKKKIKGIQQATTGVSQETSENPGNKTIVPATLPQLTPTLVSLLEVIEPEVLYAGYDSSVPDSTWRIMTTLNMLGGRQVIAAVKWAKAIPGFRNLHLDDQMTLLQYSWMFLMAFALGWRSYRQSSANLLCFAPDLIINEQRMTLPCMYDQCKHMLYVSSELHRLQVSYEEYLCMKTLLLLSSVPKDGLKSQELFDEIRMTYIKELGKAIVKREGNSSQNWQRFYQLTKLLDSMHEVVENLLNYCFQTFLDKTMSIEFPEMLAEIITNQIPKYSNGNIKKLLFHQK
Lysosomal acid glucosylceramidase (Homo sapiens), sequence (P04062 whole entry, looked up): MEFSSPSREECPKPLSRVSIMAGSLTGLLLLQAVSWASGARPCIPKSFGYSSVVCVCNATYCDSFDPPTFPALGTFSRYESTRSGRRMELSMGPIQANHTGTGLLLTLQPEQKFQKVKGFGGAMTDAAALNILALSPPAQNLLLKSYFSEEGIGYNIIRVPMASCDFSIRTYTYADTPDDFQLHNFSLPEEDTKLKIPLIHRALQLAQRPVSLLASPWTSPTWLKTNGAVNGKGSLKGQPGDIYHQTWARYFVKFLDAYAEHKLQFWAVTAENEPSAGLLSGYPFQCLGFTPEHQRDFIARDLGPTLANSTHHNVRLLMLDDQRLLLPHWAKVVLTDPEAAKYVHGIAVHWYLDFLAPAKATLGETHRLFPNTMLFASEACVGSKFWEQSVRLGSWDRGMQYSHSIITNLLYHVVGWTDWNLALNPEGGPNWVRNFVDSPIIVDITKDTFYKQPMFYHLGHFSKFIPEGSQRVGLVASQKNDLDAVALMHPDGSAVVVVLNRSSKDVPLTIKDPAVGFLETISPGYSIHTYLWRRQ
3',5'-cyclic-AMP phosphodiesterase 4B (Homo sapiens), sequence (Q07343 whole entry, looked up): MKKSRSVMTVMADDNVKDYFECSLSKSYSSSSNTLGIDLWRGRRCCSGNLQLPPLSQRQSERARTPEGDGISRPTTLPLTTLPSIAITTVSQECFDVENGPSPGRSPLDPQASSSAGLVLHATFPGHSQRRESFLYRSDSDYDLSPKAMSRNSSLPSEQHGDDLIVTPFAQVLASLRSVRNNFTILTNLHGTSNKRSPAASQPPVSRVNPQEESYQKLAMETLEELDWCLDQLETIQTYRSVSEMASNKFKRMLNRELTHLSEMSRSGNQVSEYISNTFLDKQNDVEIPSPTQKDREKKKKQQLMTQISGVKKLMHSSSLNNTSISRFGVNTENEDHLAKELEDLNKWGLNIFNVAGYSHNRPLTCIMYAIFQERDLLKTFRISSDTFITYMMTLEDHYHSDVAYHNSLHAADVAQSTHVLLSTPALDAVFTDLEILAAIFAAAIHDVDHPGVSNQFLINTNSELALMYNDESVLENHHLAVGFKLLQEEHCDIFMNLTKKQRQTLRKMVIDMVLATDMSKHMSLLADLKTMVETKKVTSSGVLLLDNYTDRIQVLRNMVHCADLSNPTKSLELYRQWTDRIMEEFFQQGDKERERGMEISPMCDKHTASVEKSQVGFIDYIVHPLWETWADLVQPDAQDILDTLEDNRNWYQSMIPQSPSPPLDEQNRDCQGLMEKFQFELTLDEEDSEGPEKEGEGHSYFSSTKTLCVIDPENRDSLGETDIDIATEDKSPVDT
Cytochrome P450 2C19 (Homo sapiens), sequence (P33261 whole entry, looked up): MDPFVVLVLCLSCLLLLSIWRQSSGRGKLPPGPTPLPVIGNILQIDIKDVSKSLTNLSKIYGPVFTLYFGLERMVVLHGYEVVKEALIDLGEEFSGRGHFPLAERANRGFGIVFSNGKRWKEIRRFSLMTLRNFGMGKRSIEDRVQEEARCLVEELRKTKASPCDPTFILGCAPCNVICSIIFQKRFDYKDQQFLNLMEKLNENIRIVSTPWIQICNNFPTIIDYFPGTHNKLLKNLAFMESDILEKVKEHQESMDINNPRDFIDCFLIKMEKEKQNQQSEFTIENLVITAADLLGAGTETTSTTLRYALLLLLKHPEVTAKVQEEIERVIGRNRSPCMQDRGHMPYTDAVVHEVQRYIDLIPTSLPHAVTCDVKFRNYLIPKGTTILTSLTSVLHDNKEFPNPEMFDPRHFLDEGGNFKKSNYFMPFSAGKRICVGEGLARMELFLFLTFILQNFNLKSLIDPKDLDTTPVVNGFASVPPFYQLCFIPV

As for `COc1cccc(Nc2ncc3nc(-c4ccc(F)cc4)c(=O)n(C)c3n2)c1`, the Potency in [1] was > 11.4 µM (inactive); in assay [3], 3.16 µM (active); in [6] it was > 9.22 µM (inactive); in assay [7], > 46 µM (inactive). For the same molecule, the figures for the activity change, negative = inhibition in assay [2], in assay [4] and in [10] were -6.29% (inactive), -16.4% (inactive) and 5.16% (inactive), respectively. Also, in assay [5], the activity, negative = inhibition is -6.63% (inactive). Besides, in assay [8], the molecule was called inactive. The Potency entry in assay [9], in assay [11], in [12], in assay [13], in [14] and in [15] was “inactive” throughout. Further, the figures for the max response in [10] (setting [19]) and in [10] (setting [20]) were 19% and 25.1%, respectively.
For `COc1ccccc1CNc1nc(-c2c(C)noc2C)nc2ccccc12`, the Potency in assay [1] was > 11.4 µM (inactive); in [3], 0.631 µM (active); in assay [6], > 46 µM (inactive); in assay [7], > 46 µM (inactive). Moreover, the results for the activity change, negative = inhibition in assay [2] and in assay [10] were 2.62% (inactive) and 7.14% (inactive), respectively. For the same molecule, the activity, negative = inhibition in [5] is -26.3% (inactive). Also, in assay [8], the molecule was called inactive. Further, the Potency entry in assay [16], in [11], in assay [12], in [13] and in [15] was “inactive” throughout. Also, the max response was 14% in [10] (setting [19]) and 19.1% in assay [10] (setting [20]).
Regarding `COc1ccccc1CNc1ccnc(-c2ccc3c(c2)OCO3)n1`, the activity change, negative = inhibition in assay [2] was -17.7% (inactive); in [4] it was -13.2% (inactive); in [10], 9.28% (inactive). Also, the Potency is 0.631 µM (active) in [3], > 46 µM (inactive) in assay [7], 1.58 µM (active) in assay [17] and 3.16 µM (active) in assay [18]. Further, the activity, negative = inhibition in assay [5] was -21.3% (inactive). For the same molecule, the outcome in [8] was inactive. In addition, the Potency entry in assay [16] and in assay [15] was “inactive” throughout. Moreover, the max response in assay [10] (setting [19]) is -12.3%; in assay [10] (setting [20]), -4.95%.
